This is an account of results in PubChem BioAssay (NCATS).

Records with an inconclusive call do not appear. Where a call stands in place of a potency, no number is given. Calls of active or inactive are those of the source. The call rests on the fitted dose curve; in most records, active means well fitted cell-killing curve with a large enough effect; inconclusive means small, poorly fitted or top-dose-only effect; inactive means flat fitted curve, though single readings scatter.
Potency means the concentration at half of the fitted maximal effect.

The nature of this experiment: Cell Viability - LYMP2-007 (AID 979).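 Further: cells exposed to compound for 24 h before reading; nearly all actives have a fitted effect of over 60% in size.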 Particulars: LYMP2-007 lymphoblastoid cell viability; series mostly up to 92.2 µM. The text has this:
NIH Chemical Genomics Center [NCGC]
NIH Molecular Libraries Screening Centers Network [MLSCN]
National Institutes of Environmental Health Sciences [NIEHS]
National Toxicology Program [NTP]
We have developed a 1536-well cell-based assay for quantitative high throughput screening (qHTS) against a number of cell lines to determine in vitro cytotoxicity of small molecules. This particular assay uses a human lymphoblastoid cell line (LYMP2-007) purchased from Coriell Institute for Medical Research.
NCGC Assay Protocol Summary:
The CellTiter-Glo luminescent cell viability assay (Promega) is a homogeneous method to measure the number of viable cells in culture. The end point readout of this assay is based on quantitation of intracellular ATP, an indicator of metabolic activity, using the luciferase reaction. Luciferase catalyzes the oxidation of beetle Luciferin to oxyluciferin and light in the presence of ATP. The luminescent signal is proportional to amount of ATP present.
Using the CellTiter-Glo luminescent cell viability assay, the amount of cellular ATP was measured in the lymphoblastoid cell line with complete culture medium following compound treatment for 24 hours. The assay was performed in opaque white Kalypsys 1536-well plates. In the screen, tetraoctylammonium bromide was used as positive control. Library compounds were measured for their ability to cause acute toxicity in the cell line, as reflected by a decrease in intracellular ATP levels, in a concentration-dependent manner. […] AC50 values were determined from concentration-response data modeled with the standard Hill equation.
qHTS protocol for CellTiter Glo lymphoblastoid cellular assay
[Step] [Parameter] [Value] [Description]
1. Reagent; 5 uL; 2500 lymphoblastoid cells/well
2. Time; 5 hr; 37 C incubation
4. Controls; 23 nL; Tetraoctylammonium bromide 6.4pM to 92 uM
5. Time; 24 hr; 37 C incubation
6. Reagent; 5 uL; CellTiter Glo reagent
7. Time; 30 min; Room Temperature
8. Detection; Luminescence; Viewlux plate reader
Keywords: cell viability, cytotoxicity, lymphoblastoid cell line, luminescence, NTPHTS, NTPHTS_NCGC, NIEHS, DSSTox, MLSMR, MLSCN, NIH Roadmap, qHTS, NCGC
Consider `CCCCCCCC/C=C\CCCCCCCC(=O)O`, for which the Potency entry is “inactive”.
As for `O=C(O)CCC(=O)C(=O)O`, the entry is “inactive”; as for `IC(I)I`, “inactive”.
Turning to `CC1=C2[C@@H]([C@H](C)CC[C@H]2/C=C(\C)C(=O)O)[C@H](O)C1`, the Potency entry is “inactive”.
The value for `CC(C)=O` was “inactive”; that for `CCOC(C)=O` was “inactive”.
As for `O=S(=O)(O)O`, the entry is “inactive”; as for `O=CCCCC=O`, 20 µM (active).
As to `Nc1ccn([C@H]2CS[C@@H](CO)O2)c(=O)n1`, the Potency entry was “inactive”.
The value for `CC(O)CO` (centres undefined) was “inactive”; that for `CCOc1ccc2c(c1)C(C)=CC(C)(C)N2` was “inactive”; that for `CCCCC/C=C\C/C=C\CCCCCCCC(=O)O` was “inactive”.
The value for `CCCCCCCC(=O)O` was “inactive”; that for `Cc1ccccc1` was “inactive”.
